Potency data for 22 molecules are collected here from PubChem BioAssay AID2596 (National Center for Advancing Translational Sciences (NCATS), 2010).

Molecules are shown by their SMILES. Results filed as inconclusive are left out. Where a call stands in place of a potency, no number is given. Active and inactive are the calls of the source. Calls follow the shape of the dose curve; as a rule, active = well fitted inhibition curve with a large enough effect; inconclusive = small, poorly fitted or top-dose-only effect, or effect the other way; inactive = flat fitted curve, though single readings scatter.

Chain of Lysosomal acid glucosylceramidase (Homo sapiens) (P04062 whole entry N409S): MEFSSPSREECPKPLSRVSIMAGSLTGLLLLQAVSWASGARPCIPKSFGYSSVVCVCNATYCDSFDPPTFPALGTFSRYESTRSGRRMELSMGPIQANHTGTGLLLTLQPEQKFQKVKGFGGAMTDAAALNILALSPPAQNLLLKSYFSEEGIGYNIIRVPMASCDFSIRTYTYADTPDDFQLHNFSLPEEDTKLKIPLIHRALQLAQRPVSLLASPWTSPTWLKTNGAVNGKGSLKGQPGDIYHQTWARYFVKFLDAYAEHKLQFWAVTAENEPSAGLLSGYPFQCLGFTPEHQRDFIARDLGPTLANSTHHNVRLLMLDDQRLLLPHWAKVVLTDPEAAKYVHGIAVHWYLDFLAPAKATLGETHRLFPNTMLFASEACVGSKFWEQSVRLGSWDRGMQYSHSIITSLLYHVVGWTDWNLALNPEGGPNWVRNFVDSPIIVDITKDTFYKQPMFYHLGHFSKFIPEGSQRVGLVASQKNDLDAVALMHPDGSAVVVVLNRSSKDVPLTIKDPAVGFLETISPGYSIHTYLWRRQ

The assay concerns the target Lysosomal acid glucosylceramidase (Homo sapiens) (UniProt P04062). Description: qHTS Assay for Inhibitors and Activators of N370S glucocerebrosidase as a Potential Chaperone Treatment of Gaucher Disease: Purified N370S Glucocerebrosidase Cleavage of Glucosylceramide. The conditions noted are these: purified N370S GCase; series mostly up to 77.6 µM. An excerpt: NIH Chemical Genomics Center [NCGC]
NIH Molecular Libraries Probe Production Centers Network [MLPCN]
Assay Submitter (PI): Wei Zheng
Glucocerebrosidase (GC) catalyzes the hydrolysis of beta-glucocerebroside to glucose and ceramide in lysosomes. Mutations in the glucocerebrosidase gene result in Gaucher disease, an autosomal recessive lysosomal storage disorder. Many of the mutations encountered in patients with Gaucher disease are missense alterations that may cause misfolding, decreased stability and/or mistrafficking of this lysosomal protein. […] These inhibitors include iminosugar analogs and three non-iminosugar inhibitors identified from a previous HTS of 62,000 compounds with the wild type recombinant enzyme. However, the enhancement of enzyme activity by the chaperone action of an enzyme inhibitor must be balanced against the direct inhibition of the enzyme. An enzyme activator could also function as a chaperone by binding to the enzyme and helping to correct its misfolding and mistrafficking. While activators for GC have not yet been identified, they may have better therapeutic potential than inhibitors. Therefore the discovery and development of chemical activators may provide a new strategy for the chaperone therapy.
We have optimized a new assay using N370S mutant GC derived from the spleen of a Gaucher patient. […] In addition, the MLPCN compound library has expanded, which increases the chance of finding new and better probes.
This assay characterizes compound activity using purified, mutant enzyme cleavage of the native substrate for the enzyme instead of mutant enzyme from tissue homogenate. Compound activity differences may be due to the absence of endogenous cofactors found in tissue homogenate as well as inherent differences in enzyme stability and catalytic activity using the difference substrates.
NCGC Assay Protocol Summary:
This is an enzyme assay using glucosylceramide from soy (Avanti Polar Lipids Catalog #: 131304P) as the substrate and recombinant human glucocerebrosidase as the enzyme preparation. Upon hydrolysis of the substrate, the glucose product can be detected using the Amplex Red Glucose Oxidase Assay Kit (Invitrogen catalog #: A22189). The product of this reaction can be read with a fluorescence plate reader with an excitation at 573 nm and an emission at 610 nm. Data were normalized to the controls for basal activity (without enzyme) and 100% activity (with enzyme). The AC50 values were determined from concentration-response data modeled with the standard Hill equation.
Assay buffer for enzyme reaction: 50 mM citric acid (titrated with potassium phosphate to pH 5.9), 0.01% Tween-20 (pH 5.9 is an optimal condition for this enzyme assay)
Assay buffer for Amplex Red reaction: Tris-HCl, pH 7.5
1536-well assay protocol for the glucocerebrosidase assay:
(1) Add 2 ul/well glucocerebrosidase enzyme solution (5 nM final)
(2) Add 23 nL compounds in DMSO solution. The final titration was 0.7 nM to 77 uM.
(3) Add 1 ul of glucosylceramide solution (50 uM final)
(4) Incubate at 37C for 40 min
(5) Add 2 ul tris-HCl buffer with Amplex Red reagents
(6) Incubate 45 min at room temperature.
(7) Detect the assay plate in a ViewLux plate reader (PerkinElmer) with Ex=573 nm and Em=610nm.
Keywords: Glucocerebrosidase, beta-glucosidase, Gaucher Disease, pharmacological chaperone, chaperone therapy, high throughput screening, glucocerebrosidase inhibitor, MLSMR, MLSCN, NIH Roadmap, qHTS and NCGC
(In general: Quantitative high-throughput screening tests each substance at several concentrations.)
For the molecule `COc1ccc(S(=O)(=O)N2CCN(c3nc(-c4cccs4)nc4ccccc34)CC2)cc1`, the Potency entry was “inactive”.
On to `Cc1cc(C)cc(N(CC(=O)NC2CCC(C)CC2)S(=O)(=O)c2c(C)[nH]c(=O)[nH]c2=O)c1` (configuration not stated), for which the Potency was 35.5 µM (active).
In the case of `O=C(c1ccc2c(c1)OCCO2)N1CCN(c2nc(-c3cccs3)nc3ccccc23)CC1` it was “inactive”.
Consider `S=C(NCCCc1cnc[nH]1)NCCCN(Cc1ccc(Cl)c(Cl)c1)c1ccc(Br)cn1`, for which the Potency is 44.7 µM (active).
The entry for `Cc1cccc(/C=N/NC(=O)NC23CC4CC(CC(C4)C2)C3)n1` is “inactive”; for `COc1ccc(-c2nc(N3CCN(S(=O)(=O)c4ccc(C)cc4)CC3)c3ccccc3n2)cc1` it is “inactive”.
The entry for `CCC(C)c1ccc(NC(=O)c2cnn3c(C(F)F)cc(C)nc23)cc1` (configuration not stated) is “inactive”; for `O=S(=O)(c1ccc(Cl)cc1)N1CCN(c2nc(-c3cccc(Br)c3)nc3ccccc23)CC1` it is “inactive”.
The entry for `O=S(=O)(c1ccccc1C(F)(F)F)N1CCN(c2nc(-c3cccs3)nc3ccccc23)CC1` is “inactive”; for `O=S(=O)(c1ccc(Cl)cc1)N1CCN(c2nc(Nc3cc(Cl)ccc3O)nc3ccccc23)CC1` it is 14.1 µM (active); for `Cc1cc(C)n2ncc(C(=O)Nc3cccc(O)c3)c2n1` it is “inactive”.
For `O=S(=O)(Cc1ccccc1)N1CCN(c2nc(-c3cccs3)nc3ccccc23)CC1`, the Potency result was “inactive”.
The entry for `O=S(=O)(c1ccc(Cl)cc1)N1CCN(c2nc(-c3cccs3)nc3ccccc23)CC1` is “inactive”; for `Cc1cc(C)n2ncc(C(=O)Nc3ccc(Cl)c(Cl)c3)c2n1` it is “inactive”.
The entry for `O=S(=O)(c1cccc2ccccc12)N1CCN(c2nc(-c3cccs3)nc3ccccc23)CC1` is “inactive”.
In the case of `c1ccc2c(NCC3CCCO3)nc(N3CCOCC3)nc2c1` (configuration not stated), the Potency entry was “inactive”.
The entry for `CSc1ccc(NC(=O)Nc2cc(C)ccn2)cc1` is “inactive”; for `O=S(=O)(c1ccc(F)cc1)N1CCN(c2nc(-c3ccc(F)cc3)nc3cc(Cl)ccc23)CC1` it is “inactive”.
The entry for `OCCNc1nc(-c2cccs2)nc2ccccc12` is “inactive”; for `O=C(CSc1nccc(-c2cccs2)n1)Nc1cccc(Cl)c1` it is “inactive”; for `COc1ccccc1C(=O)COC(=O)c1ccccc1OCC(=O)Nc1ccc(SC(F)F)cc1` it is “inactive”.
In the case of `Cc1cc(C)cc(N(CC(=O)NC2CCCCCC2)S(=O)(=O)c2c(C)[nH]c(=O)[nH]c2=O)c1` it was 14.1 µM (active).
